Pf growth 48h = inhibits P. falciparum growth in the first generation, 48 h. P. falciparum luciferase growth in erythrocytes, 48 h. Potency, µM (doses to about 28.7 µM), hits mostly inhibitors. hit rate 5.9% among 310,000. AID 504832
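Parasite viability was followed by luminescence of a genomically integrated firefly luciferase. Cultures held 0.1% parasitemia at 2% hematocrit (final), incubated under 5% CO2 at 37 C.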
Pf growth 96h = inhibits malaria parasite growth, 96 h; P. falciparum luciferase reporter growth, 96 h; AID 504834; hit rate 6.9% among 320,000; Potency, µM (highest dose often 28.7 µM), usual class: inhibitors
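96 h incubation, 37 C, 5% CO2, of luciferase-reporter P. falciparum-infected RBCs (2% hematocrit, 0.05% parasitemia final) with test compounds; endpoint luminescence.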
HCV inhibitor = inhibitors of hepatitis C virus infection. Huh7.5.1 HCVcc-Cre infection, luciferase reporter, 44 h. Potency, µM (series often up to 41.8 µM), actives largely listed as inhibitors. hit rate 3.4% among 340,000. AID 651820
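Compounds are dispensed onto cells plated 4 h earlier at 1,000 per well, with HCVcc-Cre virus (about 0.5 moi) added next. Following 44 h of culture, luminescent signal is measured for 15 sec after 15 min with substrate at room temperature.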
AMA1-RON2 inh = AMA1-RON2 (P. falciparum) interaction inhibition. Potency, µM (top dose mostly 58.2 µM), actives largely listed as inhibitors. hit rate 0.2% among 360,000. AlphaScreen AMA1-biotinylated RON2 peptide binding; also: nearly all actives have a fitted effect of over 45% in size
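AMA1 (3D7) with his tag at 25 nM final met compounds first, then biotinylated RON2 peptide at 25 nM; detection used donor plus acceptor beads, 10 µg/mL apiece, read by AlphaScreen after 30 min at room temperature.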
Each line names hits and unclear results; the compound was inactive in the other large screens. Only some compounds are listed: those with a hit (about 11% of all), similar ones and a draw of the others. Calls follow the shape of the dose curve; as a rule, active = well fitted curve in the direction sought with a large enough effect; inconclusive = small, poorly fitted or top-dose-only effect, or another doubt; inactive = no such curve, though single readings can be large; an effect the other way counts as inactive or inconclusive.

COC(=O)C1CCN(C(=O)COC(=O)C2CCN(S(=O)(=O)c3c(Cl)cccc3Cl)CC2)CC1	Pf growth 48h inconclusive, Pf growth 96h inconclusive
COc1cccc(/C=C2\SC(=O)N(CCC(=O)NC3CCS(=O)(=O)C3)C2=O)c1 (centres undefined)	Pf growth 96h 9.3µM
O=C(O)c1ccc(N=N/C(=N\Nc2ccc(C(=O)O)cc2)c2ccccc2)cc1	none
N#CC(C#N)=C(C#N)c1ccc(Nc2ccccc2)cc1	Pf growth 96h 12µM
CCN(CC)S(=O)(=O)c1ccc(NC(=O)CN(c2cccc(C)c2)S(C)(=O)=O)cc1	Pf growth 48h inconclusive, Pf growth 96h inconclusive
CNC[C@H]1OCc2ccccc2-c2ccccc2C(=O)N([C@@H](C)CO)C[C@H]1C	none (no result: Pf growth 48h, Pf growth 96h, HCV inhibitor)
COCCNC(=O)c1cc2oc3ccccc3c2n1C	HCV inhibitor 12.6µM (no result: Pf growth 96h)
COc1cccc(CNC(=O)[C@@H]2CCCN2C(=O)[C@@H]2CCCN2C(=O)c2cccc3ccccc23)c1	none (no result: Pf growth 48h, Pf growth 96h, HCV inhibitor)
CC(C)(C)NC(=O)C(c1ccc(O)cc1)N(Cc1ccccc1)C(=O)CCC(=O)Nc1nccs1 (centres undefined)	none
COc1ccc(-c2[nH]ncc2CN2CCC(O)(c3ccc(Cl)cc3)CC2)cc1	Pf growth 48h inconclusive, Pf growth 96h 11.7µM, HCV inhibitor inconclusive, AMA1-RON2 inh inconclusive
Cc1ccc(S(=O)(=O)N2CC=C(c3ccc(F)cc3)CC2)cc1	none
CCCCC1CCC(C(=O)OC(C)C(=O)Nc2ccc(NC(C)=O)cc2)CC1 (centres undefined)	Pf growth 48h inconclusive
CCCC[N+]12CCC(CC1)C(Cc1ccccc1)C2 (centres undefined)	Pf growth 48h inconclusive, Pf growth 96h inconclusive
CN1C[C@H](C(=O)N[C@]2(C)O[C@@]3(O)[C@@H]4CCCN4C(=O)[C@H](Cc4ccccc4)N3C2=O)C=C2c3cccc4[nH]cc(c34)C[C@H]21	Pf growth 48h 0.301µM, Pf growth 96h 0.301µM (no result: HCV inhibitor, AMA1-RON2 inh)
O=C(COC(=O)c1cccnc1Cl)Nc1ccc(N2CCCCC2)cc1	none
COCCCn1c(=NC(C)=O)c(C#N)cc2c(=O)n3cccc(C)c3nc21	Pf growth 96h inconclusive
COC(=O)C1=C(c2ccc(F)cc2OCc2ccccc2)C[C@@H]2CC[C@H]1N2C(=O)N1CCC(C)CC1	Pf growth 48h 7.4µM, Pf growth 96h inconclusive, HCV inhibitor inconclusive
COc1ccc(C(CC(=O)c2ccc3c(c2)OCO3)C(=O)O)cc1OC (centres undefined)	none (no result: Pf growth 48h, Pf growth 96h, HCV inhibitor)
COc1ccc(NC(=O)c2cc(-c3cc(Cl)ccc3OC)n[nH]2)c(C)c1	none (no result: Pf growth 48h, Pf growth 96h, HCV inhibitor)
Cc1ccc(N(C(=O)CCC(=O)Nc2nccs2)C(C(=O)NC(C)(C)C)c2ccc(O)cc2)cc1 (centres undefined)	Pf growth 48h inconclusive, Pf growth 96h 8.28µM
C=CCNCC(=O)Nc1sc2c(c1C(=O)Nc1ccc(OC)cc1OC)CCC2	Pf growth 48h 12µM, HCV inhibitor 10µM
OC(CN1CCN(c2ccc(F)cc2)CC1)c1ccc(Cl)cc1 (centres undefined)	Pf growth 96h 13µM (no result: Pf growth 48h)
CCOc1ccc(NS(=O)(=O)c2ccc(C(=O)NCc3ccncc3)cc2)cc1	Pf growth 48h inconclusive, HCV inhibitor 7.08µM
Cc1onc(-c2ccccc2Cl)c1C(=O)Nc1ccc(-c2nnc3n2CCCCC3)cc1	Pf growth 48h 9.3µM (no result: Pf growth 96h)
COc1ccc(N2C(=O)c3ccccc3NC2c2ccc(NC(C)=O)cc2)c(OC)c1 (centres undefined)	none
Cc1nnc(SC(C)C(=O)Nc2ccc(S(=O)(=O)N3CCCCCC3)cc2)s1 (centres undefined)	Pf growth 48h 12µM (no result: Pf growth 96h)
N#CC1=C(N)N2C(=C(C#N)C1c1ccc(Br)cc1)Nc1ccccc12 (centres undefined)	Pf growth 48h inconclusive, Pf growth 96h 9.3µM, HCV inhibitor 6.3µM
CCOc1ccc(/C=N/NC(=S)NC2CC3CC2C2C=CCC32)cc1 (centres undefined)	Pf growth 48h 4.1µM, Pf growth 96h 0.66µM
C=CCNc1nc(Cl)nc(NC2CCCCC2)n1	HCV inhibitor inconclusive
NC(=S)N/N=C/c1ccccc1OCc1cccc(Cl)c1	Pf growth 48h 13µM, Pf growth 96h 9.3µM, HCV inhibitor 11µM
Cc1cccc(C)c1OCc1cc(C(=O)N(C)CCc2ccccn2)no1	none
Cc1ccc(S(=O)(=O)NC(=O)c2ccc(-c3ccc(-c4ccccc4)cc3)o2)c(C)c1	none (no result: AMA1-RON2 inh)
CN(C)c1ccc(C(=C2C=CC(=[N+](C)C)C=C2)c2ccc(N(C)C)cc2)cc1	Pf growth 48h 0.3µM, Pf growth 96h 0.19µM (no result: HCV inhibitor, AMA1-RON2 inh)
CCOc1ccc(N(C(C)C(=O)Nc2ccc(OC)cc2)S(C)(=O)=O)cc1 (centres undefined)	Pf growth 96h inconclusive
O=C(Nc1ccc(S(=O)(=O)Nc2cnc3ccccc3n2)cc1)c1cc(F)c(F)cc1Cl	none
Cc1ccc(C(C(=O)NCC2CCCO2)N(C(=O)c2snc(C(N)=O)c2N)c2ccccc2F)o1 (centres undefined)	Pf growth 48h inconclusive

From PubChem
